Bioassay records (PubChem)
The list is not random: actives were taken first. Their share in the collection is about 0.8%.
GRP78 ERSR act = qHTS for Inducers of the Endoplasmic Reticulum Stress Response (ERSR) in Human Glioma: qHTS. U87-MG GRP78 promoter luciferase reporter, 16 h. Potency, µM, without a hit: top-dose activation, usual class: activators. 0.02% of 420,000 active; active means well fitted activation curve with a large enough effect; inconclusive means small, poorly fitted or top-dose-only effect; inactive means no such curve, though single readings can be large or run the other way; further: potency means the concentration at half of the fitted maximal effect; series mostly up to about 76 µM; % of control where 0% means no effect; nearly all actives have a fitted effect of over 35% in size
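Stably transfected U87-MG human glioma cells carrying a GRP78-based luminescent sensor were seeded at 1000 cells/well, pin-dosed with compounds and incubated 16 h. Luciferase reagent was then added, and end-point luminescence was read after 10 min at room temperature.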
TRPML1 blocker = qHTS for Inhibitors of the Human Mucolipin Transient Receptor Potential 1 (TRPML1); activity change, negative = inhibition, % (test concentration not listed); TRPML1-inducible cells, Ca2+ dye fluorescence, FDSS; active compounds read low; inhibition of EC80 agonist-evoked calcium signal; 0.02% of 390,000 active; Mucolipin-1 (Homo sapiens), Q9GZU1; in the data active means activity change below about -50%; inconclusive means between about -30% and that limit;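 further: stimulus is agonist 54-4 at its EC80 concentration; on the % scale 0 is the no-effect control and ±100 the full control effect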
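Tet-induced TRPML1-DL cells loaded with Ca8 no-wash calcium dye were read kinetically on FDSS. Compound addition was followed by EC80 agonist 54-4 (4 uM final); inhibition was read over 110 s.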
TRPML1 agonist = qHTS for Agonists of the Human Mucolipin Transient Receptor Potential 1 (TRPML1). TRPML1-expressing cells, Ca2+ dye fluorescence, FDSS. 0.12% of 410,000 active. activation, % (concentration not given with the values); in the data active means activation above about 50%; inconclusive means mostly about 30% to 49%; further: 0% is about no effect
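Tetracycline-induced TRPML1-DL cells are seeded and incubated overnight before loading with a no-wash Ca2+ dye and quencher. Agonist activity is taken from the 110 s fluorescence read following compound pin-transfer on an FDSS, before EC80 54-4 challenge.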
TRHR ag = qHTS for Small Molecule Agonists and Allosteric Enhancers of Human TRH Receptor: Primary Screen for Agonists | Thyrotropin-releasing hormone receptor (Homo sapiens), P34981 | TRHR cells, calcium flux fluo-8, FDSS agonist mode | activation, % at 2 µM | 0.18% of 360,000 active; in the data active means activation above about 30%; further: 0% is about no effect
Target sequence (P34981 whole entry, looked up): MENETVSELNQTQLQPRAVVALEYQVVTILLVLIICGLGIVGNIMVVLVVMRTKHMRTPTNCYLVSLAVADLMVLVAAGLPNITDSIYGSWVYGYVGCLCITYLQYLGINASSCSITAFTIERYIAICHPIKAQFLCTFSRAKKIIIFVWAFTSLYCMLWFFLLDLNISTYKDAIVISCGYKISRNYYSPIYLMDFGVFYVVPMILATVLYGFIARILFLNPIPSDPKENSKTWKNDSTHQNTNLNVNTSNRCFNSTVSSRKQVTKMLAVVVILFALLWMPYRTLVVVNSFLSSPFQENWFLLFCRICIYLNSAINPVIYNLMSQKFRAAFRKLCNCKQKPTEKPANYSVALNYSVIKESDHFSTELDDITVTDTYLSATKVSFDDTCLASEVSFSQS
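Steps: seed TRHR cells overnight; add fluo-8 no-wash Ca dye, RT 30 min–1.5 h; record 10 s baseline; pin-transfer compounds; monitor fluorescence 1 cycle/s for the agonist window. Calcium increases flag candidate agonists.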
TRHR PAM = qHTS for Small Molecule Agonists and Allosteric Enhancers of Human TRH Receptor: Primary Screen for Enhancers; AID 493056, 2011; enhancement, % at 2 µM; TRHR cells, fluo-8 calcium fluorescence, EC20 TRH enhancement; 0.66% of 360,000 active; Thyrotropin-releasing hormone receptor (Homo sapiens), P34981; in the data active means enhancement above about 30%; further: 0% is about no effect
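Enhancer read-out: after compound pinning and an initial kinetic agonist-mode read, an EC20 of TRH (10 nM final) was injected and fluo-8 calcium signal (Ex 480/Em 530) followed at 1 s/cycle for 100 cycles in TRHR-expressing cells.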
* = called active by the depositor; u = inconclusive; x = no result given.

SMILES	GRP78 ERSR act	TRPML1 blocker	TRPML1 agonist	TRHR ag	TRHR PAM
CCN(CC)c1ccc2cc(C(=O)c3cccs3)c(=O)oc2c1	-3%	x	84*	x	x
COc1cccc(CNS(=O)(=O)c2cc3[nH]c(=O)c(=O)[nH]c3cc2C)c1	-1%	13	4	0	31*
COCCC(=O)NCC1Cc2cc(Cl)cc(-c3ccc4[nH]ccc4c3)c2O1 (configuration not stated)	3%	x	x	x	x
COC(=O)C1CCCCN1Cc1ccc2c(c1)CN(C(=O)c1cc(C)nc3cc(F)ccc13)CCO2 (configuration not stated)	-4%	x	x	x	x
CCOC(=O)N1CCN(C(=O)CNS(=O)(=O)c2c(C)cc(C)cc2C)CC1	-2%	5	-1	0	33*
CC1=CC(=O)C=C(C)C1=NOS(=O)(=O)c1ccccc1	-14%	52	2	0	-8
CCOC(=O)c1sc2ccccc2c1NC(=O)c1coc2ccccc2c1=O	-3%	-4	0	0	37*
COc1ccc(OC)c(-c2csc(NC(=O)Cc3ccccc3F)n2)c1	-1%	-27	2	-1	32*
COC(=O)c1cccc(C(=O)N2CCc3c(cnc(C)c3CNC(=O)c3ccsc3)C2)c1	-4%	x	x	x	x
OC1(c2cccnc2)CCN(Cc2ccc3c(c2)CN(Cc2ccc4nsnc4c2)CCO3)CC1	-5%	x	x	x	x
CCOC(=O)c1c(C)[nH]c(C(=O)COC(=O)CN2C(=O)C3CCCCC3C2=O)c1C (configuration not stated)	-1%	9	-1	0	31*
CCOc1ccccc1N(CC(=O)N1CCOCC1)S(=O)(=O)c1ccccc1	0%	0	28	83*	5
OC(c1ccc2c(c1)CN(Cc1cccn1-c1ncccn1)CCO2)C1CCCCC1 (configuration not stated)	-2%	x	x	x	x
CC(=O)Nc1ccc(NC(=O)C2CCCN2S(=O)(=O)c2cccc3nsnc23)cc1 (configuration not stated)	-1%	5	1	0	10
C/C(=C\c1ccccc1)C(=O)c1c(C)cc(C)[nH]c1=O	-4%	-7	0	1	32*
Cc1ccc(CN2CCOc3ccc(CN4CCN(CCO)CC4)cc3C2)s1	-4%	x	x	x	x
Cc1c(C(=O)NCc2ccco2)oc2c(F)cccc12	0%	-2	2	0	37*
COc1ccccc1NC(=S)N(Cc1cccnc1)Cc1ccccc1Cl	-1%	35	2	0	-1
CN1CCc2c(sc(NC(=O)CSc3ccc(F)cc3)c2-c2nc3ccccc3s2)C1	-6%	-13	66*	102*	-13
O=C(Nc1noc2ccccc12)c1ccc(F)cc1	x	-1	0	1	46*
CN(Cc1ccccc1)C(=S)NC(=O)c1ccccc1	-6%	-7	0	0	31*
COc1cccc(CNC(=O)c2ccc(C)c(S(=O)(=O)N3CCOCC3)c2)c1	-4%	-10	0	0	-6
CS(=O)(=O)N1CCN=C1SCc1ccccc1	-3%	34	3	0	32*
N#C/C(=C\c1ccc(N2CCOCC2)c([N+](=O)[O-])c1)c1nc2ccccc2[nH]1	3%	18	0	0	-5
Cc1ccc(OCc2n[nH]c(=S)n2-c2ccccc2)cc1C	-2%	-4	0	0	-6
SMILES	GRP78 ERSR act	TRPML1 blocker	TRPML1 agonist	TRHR ag	TRHR PAM
CCN(CC)C(=O)C1CCCN(c2ccccc2[N+](=O)[O-])C1 (configuration not stated)	-5%	9	1	-1	37*
COc1cc(-c2cc(C)c3cccc(OC)c3n2)cc2c1OCCN(C(=O)Cn1nc(C)cc1C)C2	1%	x	x	x	x
Cc1ccc(C(=O)N2CCCCC2C(=O)O)o1 (configuration not stated)	-5%	5	-1	0	-3
CC(C)Cc1nc2cc(NS(=O)(=O)N(C)C)cc(C(=O)N3CCc4sccc4C3)c2n1C	8%	x	x	x	x
COc1ccccc1NC(=O)Cn1nnc(-c2ccccc2NS(=O)(=O)c2ccccc2)n1	-2%	4	2	0	0
O=C(NCc1ccccc1)C(=O)Nc1nccs1	8%	-16	0	0	34*
Cc1ccc(CN2C[C@H](Sc3ccccn3)C[C@H]2C(=O)Nc2ccc3sc(C)nc3c2)c(C)c1	-4%	x	x	x	x
COCCC1CCCCN1Cc1nc(N2CCCCC2)c2cc(OC)c(OC)cc2n1 (configuration not stated)	-6%	x	x	x	x
O=C1c2cccc3c(N4CCCCC4)ccc(c23)C(=O)N1c1cccc(O)c1	2%	-16	88*	73*	5
COc1cc(OC)cc(C(=O)N2CCN(C(=O)c3ccc(-c4ccccc4)cc3)CC2)c1	-3%	24	4	0	36*
COc1ccc(N2CCN(C(=O)CCc3c(C)nc4cc(-c5cccc(F)c5)nn4c3C)CC2)cc1	-7%	25	0	0	37*
Cc1nc2cc(-c3cccc(F)c3)nn2c(C)c1CCC(=O)N1CCN(c2ccc(F)cc2)CC1	-6%	11	0	0	4
Cc1cc2c(s1)c1cnn(Cc3c(C)cc(F)cc3C)c(=O)c1n2C	x	x	x	1	4
Cc1c(C#N)c(N)nc2c3c(sc12)NC(=O)CC3c1ccc(F)cc1 (configuration not stated)	1%	-20	2	0	-6
CCc1nnc(NC(=O)C2Cc3ccccc3CN2S(=O)(=O)c2cccs2)s1 (configuration not stated)	0%	-12	2	-1	32*
CCCCCC(C(=O)O)C(C)CC(=O)NC1CCCCC1 (configuration not stated)	-5%	-20	1	0	38*
COc1ccc(NS(=O)(=O)c2cc(Br)cc3c2N(C(=O)C2CC2)CC3)cc1OC	-4%	5	-1	0	49*
